# From PubChem BioAssay (NCATS)
# Values joined by “and” are separate entries in the source; they are usually repeats but may differ in a detail not shown here. Equal values may be shown once. Inconclusive results are not listed. Active and inactive are the calls of the source. Unless noted, calls come from the whole dose curve; as a rule, active = well fitted curve in the direction sought with a large enough effect; inconclusive = small, poorly fitted or top-dose-only effect, or another doubt; inactive = no such curve, though single readings can be large; an effect the other way counts as inactive or inconclusive.
# Key:
# [1] = Primary qHTS for inhibitors of nuclear receptor binding SET domain protein 2 (NSD2) in an isogenic RCH-ACV NSD2 p.E1099K mutant (9B) (AID 1645876); details: RCH-ACV NSD2 E1099K (9B) viability, CellTiter-Glo, 72 h; series mostly up to 44.9 µM; note: nearly all actives have a fitted effect of over 70% in size; note: potency is the fitted concentration of half-maximal effect
# [2] = Primary qHTS for inhibitors of nuclear receptor binding SET domain protein 2 (NSD2) in an RCH-ACV wild type WT cells (2C) (AID 1645877); details: RCH-ACV (leukaemia line) NSD2 WT (2C) viability, CellTiter-Glo, 72 h; series mostly up to 44.9 µM; note: nearly all actives have a fitted effect of over 70% in size; note: potency is the fitted concentration of half-maximal effect
# [3] = biological target: Catechol O-methyltransferase (Homo sapiens) (UniProt P21964); assay: Confirmatory Screen for Target Class Profiling of Small Molecule Inhibitors of Methyltransferases (AID 1745852; calls by dose curve; note: potency is the fitted concentration of half-maximal effect; for activity change, negative = inhibition: % is set by controls: 0 for no effect and ±100 for the full control effect); details: MTase-Glo luminescence, SAH detection, recombinant enzyme; measured here: COMT max response; stronger effect = lower value
# Chain of Catechol O-methyltransferase (Homo sapiens) (P21964 whole entry, looked up): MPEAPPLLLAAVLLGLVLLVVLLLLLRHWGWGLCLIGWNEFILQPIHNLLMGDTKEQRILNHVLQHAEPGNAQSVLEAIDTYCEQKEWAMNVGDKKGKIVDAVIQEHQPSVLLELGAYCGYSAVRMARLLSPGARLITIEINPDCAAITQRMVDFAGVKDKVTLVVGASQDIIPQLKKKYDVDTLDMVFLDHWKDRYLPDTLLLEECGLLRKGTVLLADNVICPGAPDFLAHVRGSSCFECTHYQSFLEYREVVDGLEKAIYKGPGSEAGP
# [4] = biological target: Guanidinoacetate N-methyltransferase (Homo sapiens) (UniProt Q14353); assay: as above; details: MTase-Glo luminescence, SAH detection, recombinant enzyme; activity change, negative = inhibition: at 57.3 µM (top of the series) unless noted; series mostly up to 57.3 µM
# [5] = biological target: Nicotinamide N-methyltransferase (Homo sapiens) (UniProt P40261); assay: as above; details: MTase-Glo luminescence, SAH detection, recombinant enzyme; measured here: NNMT max response; stronger effect = lower value
# Chain of Nicotinamide N-methyltransferase (Homo sapiens) (P40261 whole entry, looked up): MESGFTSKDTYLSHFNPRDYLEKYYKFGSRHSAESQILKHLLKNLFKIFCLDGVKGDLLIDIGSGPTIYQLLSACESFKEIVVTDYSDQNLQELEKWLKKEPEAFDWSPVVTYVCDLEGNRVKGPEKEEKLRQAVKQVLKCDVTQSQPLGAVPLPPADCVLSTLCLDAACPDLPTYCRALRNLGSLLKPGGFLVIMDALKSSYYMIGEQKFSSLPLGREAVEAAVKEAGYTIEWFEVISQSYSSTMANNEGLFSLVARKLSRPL
# [6] = biological target: Phenylethanolamine N-methyltransferase (Homo sapiens) (UniProt P11086); assay: as above; details: MTase-Glo luminescence, SAH detection, recombinant enzyme; measured here: PNMT max response; stronger effect = lower value
# Chain of Phenylethanolamine N-methyltransferase (Homo sapiens) (P11086 whole entry, looked up): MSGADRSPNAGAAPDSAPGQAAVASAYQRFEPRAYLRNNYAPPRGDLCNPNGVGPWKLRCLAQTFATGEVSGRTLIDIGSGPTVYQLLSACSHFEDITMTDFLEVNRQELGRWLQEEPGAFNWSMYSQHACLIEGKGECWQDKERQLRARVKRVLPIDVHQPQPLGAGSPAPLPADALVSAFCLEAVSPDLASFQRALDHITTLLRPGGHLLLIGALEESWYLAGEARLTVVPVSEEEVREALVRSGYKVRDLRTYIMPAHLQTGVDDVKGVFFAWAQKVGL
# [7] = biological target: Rap guanine nucleotide exchange factor 3 (Homo sapiens) (UniProt O95398); assay: Confirmatory qHTS for agonist of cAMP-regulated guanine nucleotide exchange factor 3 (EPAC1) (AID 1645881); details: EPAC1 Rap1B BODIPY-GDP exchange fluorescence, 100% = cAMP control response; series mostly up to 154 µM;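 note: EPAC1 catalysed release of BODIPY-GDP from Rap1B seen as fluorescence loss; nearly all actives have a fitted effect of over 75% in size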
# Chain of Rap guanine nucleotide exchange factor 3 (Homo sapiens) (O95398 whole entry, looked up): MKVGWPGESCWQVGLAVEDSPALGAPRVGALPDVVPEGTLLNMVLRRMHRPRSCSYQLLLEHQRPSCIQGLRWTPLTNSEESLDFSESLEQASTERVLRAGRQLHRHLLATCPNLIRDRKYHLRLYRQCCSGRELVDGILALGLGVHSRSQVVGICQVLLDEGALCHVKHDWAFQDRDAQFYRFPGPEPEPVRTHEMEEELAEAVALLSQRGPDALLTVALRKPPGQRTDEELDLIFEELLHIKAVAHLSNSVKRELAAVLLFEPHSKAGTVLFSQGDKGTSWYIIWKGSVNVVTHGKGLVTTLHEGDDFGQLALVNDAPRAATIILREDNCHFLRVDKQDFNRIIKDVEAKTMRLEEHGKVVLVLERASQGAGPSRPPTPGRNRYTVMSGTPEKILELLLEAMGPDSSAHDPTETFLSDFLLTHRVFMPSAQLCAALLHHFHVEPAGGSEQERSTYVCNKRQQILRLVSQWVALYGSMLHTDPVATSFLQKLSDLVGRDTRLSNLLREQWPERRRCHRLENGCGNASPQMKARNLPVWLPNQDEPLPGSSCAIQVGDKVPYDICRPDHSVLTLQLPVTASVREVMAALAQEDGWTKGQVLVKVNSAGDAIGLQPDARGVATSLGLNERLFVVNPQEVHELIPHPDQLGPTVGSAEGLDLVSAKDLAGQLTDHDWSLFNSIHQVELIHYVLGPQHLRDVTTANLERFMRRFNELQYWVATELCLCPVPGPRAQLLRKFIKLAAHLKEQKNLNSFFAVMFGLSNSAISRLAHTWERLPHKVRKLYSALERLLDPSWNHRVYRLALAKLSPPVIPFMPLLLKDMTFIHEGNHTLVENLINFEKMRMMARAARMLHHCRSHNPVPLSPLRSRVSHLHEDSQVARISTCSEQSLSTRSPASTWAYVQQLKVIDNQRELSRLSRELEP
# [8] = biological target: Rap guanine nucleotide exchange factor 4 (Homo sapiens) (UniProt Q8WZA2); assay: Confirmatory qHTS for agonist of cAMP-regulated guanine nucleotide exchange factor 4 (EPAC2) (AID 1645884); details: EPAC2 GEF activity, Rap1B-BODIPY-GDP fluorescence, percent relative to cAMP agonist control; series mostly up to 154 µM;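 note: nucleotide exchange releases bodipy-GDP from Rap1 and this lowers its fluorescence; % is set by controls: 0 for no effect and ±100 for the full control effect; nearly all actives have a fitted effect of over 65% in size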
# Chain of Rap guanine nucleotide exchange factor 4 (Homo sapiens) (Q8WZA2 whole entry, looked up): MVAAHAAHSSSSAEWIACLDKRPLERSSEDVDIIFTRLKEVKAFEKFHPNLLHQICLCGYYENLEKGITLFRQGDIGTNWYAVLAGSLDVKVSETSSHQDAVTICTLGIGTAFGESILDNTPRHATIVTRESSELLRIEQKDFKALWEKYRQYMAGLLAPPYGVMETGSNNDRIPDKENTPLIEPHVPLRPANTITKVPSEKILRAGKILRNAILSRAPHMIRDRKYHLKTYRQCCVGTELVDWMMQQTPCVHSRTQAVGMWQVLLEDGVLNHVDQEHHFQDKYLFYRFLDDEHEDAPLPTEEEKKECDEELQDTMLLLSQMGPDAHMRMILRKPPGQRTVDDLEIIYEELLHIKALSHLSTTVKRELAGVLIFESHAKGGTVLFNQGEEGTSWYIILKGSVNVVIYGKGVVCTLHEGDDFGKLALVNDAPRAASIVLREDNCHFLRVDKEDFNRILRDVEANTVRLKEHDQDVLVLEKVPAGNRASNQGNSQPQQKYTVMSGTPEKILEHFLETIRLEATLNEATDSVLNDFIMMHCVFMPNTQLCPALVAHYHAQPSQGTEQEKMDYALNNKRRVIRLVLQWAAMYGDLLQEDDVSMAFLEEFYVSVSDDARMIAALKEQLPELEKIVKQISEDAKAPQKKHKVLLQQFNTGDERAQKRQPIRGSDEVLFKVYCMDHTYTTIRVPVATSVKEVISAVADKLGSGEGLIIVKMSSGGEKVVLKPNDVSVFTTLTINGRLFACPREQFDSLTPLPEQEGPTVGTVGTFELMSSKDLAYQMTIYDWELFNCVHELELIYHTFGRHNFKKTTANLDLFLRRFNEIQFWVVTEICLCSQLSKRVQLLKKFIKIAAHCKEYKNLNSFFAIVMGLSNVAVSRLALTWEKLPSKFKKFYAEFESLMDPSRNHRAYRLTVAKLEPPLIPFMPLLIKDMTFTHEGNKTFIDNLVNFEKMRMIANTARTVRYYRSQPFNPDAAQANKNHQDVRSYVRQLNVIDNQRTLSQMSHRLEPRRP
# [9] = biological target: Rap guanine nucleotide exchange factor 4 (Homo sapiens) (UniProt Q8WZA2); assay: Confirmatory qHTS for antagonist of cAMP-regulated guanine nucleotide exchange factor 4 (EPAC2) (AID 1645885); details: EPAC2 Rap1B-BODIPY-GDP exchange fluorescence, biochemical; series mostly up to 114 µM; note: % is set by controls: 0 for no effect and ±100 for the full control effect; nearly all actives have a fitted effect of over 25% in size
# [10] = biological target: Rap guanine nucleotide exchange factor 3 (Homo sapiens) (UniProt O95398); assay: Counterscreen qHTS for antagonist of cAMP-regulated guanine nucleotide exchange factor 3 (EPAC1) (AID 1645888); details: Rap1B-BODIPY-GDP nucleotide exchange, fluorescence; series mostly up to 154 µM;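 note: fluorescence loss as bound BODIPY-GDP is released from Rap1B; % of control where 0% means no effect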
# Summary of the method: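 Rap1B-BODIPY-GDP 250 nM + GDP 50 uM; cpds 7-pt, final 9.74 nM–152 uM (activator mode) or from 7.32 nM upwards (inhibitor mode); RT; FI 480/540 nm at 5 and 30 min, then ± cAMP, reread.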
# [11] = NCATS anti-infectives library activity on HEK293 viability as a counter-qHTS vs the C. elegans viability qHTS (AID 1745854); details: HEK293 viability counter-screen; series mostly up to 41.8 µM;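 note: HEK293 cells exposed to compounds for 24 hr before the viability read; % is set by controls: 0 for no effect and ±100 for the full control effect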
# Summary of the method: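 HEK293 cells (1,500/well) exposed 24 hr at 37C to 1:5 titrations, up to 41.7 uM final; counter-screen to a C. elegans viability qHTS. Viability by CellTiter-Glo luminescence after 10 min at room temperature; digitonin as control.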
# [12] = NCATS anti-infectives library activity on the primary C. elegans qHTS viability assay (AID 1745855; calls by dose curve); details: C. elegans worm area imaging, day 7; series mostly up to 41.8 µM
# Summary of the method: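 Viability read-out is GFP fluorescence of PE254-GFP-FLuc C. elegans, measured by laser cytometry (488 nm) at day 0, 3 and 7. Ten L1 worms per well were incubated 7 days at 21 °C with compounds and bacterial capsules in S medium.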
# [13] = Viability counterscreen for antagonist of constitutive androstane receptor (CAR) against the NCATS DSHEA and TCM libraries (AID 1794837); details: CAR reporter cell line viability counterscreen, qHTS; series mostly up to 40 µM;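 note: compound exposure lasted 24 h before viability reading; 0% is about no effect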
# Summary of the method: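 HepG2-CYP2B6-hCAR cells, 2,500/well, were exposed 24 hr at 37C to substances together with 48 uM CITCO (final). Viability was read as CellTiter-Fluor fluorescence (Ex/Em 405/540 nm) after 1 hr.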
# [14] = Viability counterscreen for agonist of constitutive androstane receptor (CAR) against the NCATS DSHEA and TCM libraries (AID 1794838); details: HepG2 cell viability counterscreen, CAR agonist assay, co-treated with 0.75 µM CAR antagonist; series mostly up to 40 µM;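 note: HepG2 cells with CYP2B6 reporter and hCAR plus 0.75 µM PK11195 antagonist; 0% is about no effect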
# Summary of the method: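 HepG2-CYP2B6-hCAR cells (2,500/well) treated 24 h at 37C with compounds plus 0.75 uM PK11195; viability read by CellTiter-Fluor fluorescence, Ex/Em 405/540 nm.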
structure (smiles),measurement,setting,value
COCC(c1ccc(C(F)(F)F)cc1)N1CCN(C2(C)CCN(C(=O)c3c(C)ncnc3C)CC2)CC1C (configuration not stated),Potency,[1],inactive
same,Potency,[2],inactive
C=C1C(=O)OC2C1CCC1(C)C(O)CC=C(C)C21 (configuration not stated),Potency,[1],18.3 µM (active)
same,Potency,[2],16.3 µM (active)
same,activity,[3],-60.3%
same,"activity change, negative = inhibition",[4],-6.03%
same,activity,[5],-3.54%
same,activity,[6],-2.19%
CC(=O)[C@H]1CC[C@H]2[C@@H]3CC=C4C[C@@H](OS(=O)(=O)O)CC[C@]4(C)[C@H]3CC[C@]12C,Potency,[1],inactive
same,Potency,[2],inactive
same,outcome,[7],inactive
same,outcome,[8],inactive
same,Potency,[9],inactive
same,outcome,[10],inactive
CCC[C@H](N[C@H]1CCc2cc(F)cc(F)c2C1)C(=O)Nc1cn(C(C)(C)CNCC(C)(C)C)cn1,Potency,[1],16.3 µM (active) and 13.2 µM (active)
same,Potency,[2],13.2 µM (active)
same,outcome,[11],inactive
same,Potency,[12],inactive
Cc1cc2ncc(C(=O)NCC(C)(C)NCC(=O)N3CCC[C@H]3C#N)cn2n1,Potency,[1],inactive
same,Potency,[2],inactive
same,outcome,[11],inactive
O=C(c1ccccc1)c1c(O)cc(O)cc1O[C@@H]1O[C@H](CO)[C@@H](O)[C@H](O)[C@H]1O,Potency,[1],inactive
same,Potency,[2],inactive
same,activity,[3],-80.6%
same,"activity change, negative = inhibition",[4],-2.61%
same,activity,[5],-5.29%
same,activity,[6],-6.01%
CC1(C)CC[C@]2(C(=O)O)CC[C@]3(C)C(=CCC4[C@@]5(C)C[C@@H](O)[C@H](O)C(CO)(CO)C5CC[C@]43C)C2[C@@H]1O (some centres not stated),Potency,[1],8.93 µM (active)
same,Potency,[2],8.93 µM (active)
same,activity,[3],-63.1%
same,"activity change, negative = inhibition",[4],0% [at 29.8 µM]
same,activity,[5],0%
same,activity,[6],6.04%
CC1(C)CC[C@]2(C(=O)O[C@@H]3O[C@H](CO)[C@@H](O)[C@H](O)[C@H]3O)CC[C@]3(C)C(=CCC4[C@@]5(C)CC[C@H](O[C@@H]6O[C@H](C(=O)O)[C@H](O)[C@H](O)[C@H]6O)C(C)(C)C5CC[C@]43C)[C@@H]2C1 (some centres not stated),Potency,[1],6.08 µM (active)
same,Potency,[2],5.41 µM (active)
same,activity,[3],-55%
same,"activity change, negative = inhibition",[4],-1.02% [at 19.1 µM]
same,activity,[5],-9.04%
same,activity,[6],-2.05%
COc1c(CCC(=O)O)cccc1O[C@@H]1O[C@H](CO)[C@@H](O)[C@H](O)[C@H]1O,Potency,[1],inactive
same,Potency,[2],inactive
same,activity,[3],-74.9%
same,"activity change, negative = inhibition",[4],2.56%
same,activity,[5],0.561%
same,activity,[6],-9.51%
CC(C)(O)C(=O)N1CCN(c2ccc(C(F)(F)F)c(C3=C(c4c[nH]c5ccccc45)C(=O)NC3=O)c2)CC1,Potency,[1],1.15 µM (active)
same,Potency,[2],1.03 µM (active)
same,activity,[3],-37.9%
same,Potency,[4],30.4 µM (active)
same,activity,[5],-37%
same,activity,[6],-34.7%
C=C1C(=O)OC2/C=C(\C)CC/C=C(\C=O)C(OC)C(OC(=O)C(C)CC)C12 (configuration not stated),Potency,[1],7.13 µM (active)
same,Potency,[2],2.84 µM (active)
same,activity,[3],-70.5%
same,"activity change, negative = inhibition",[4],-5.12%
same,activity,[5],-2.69%
same,activity,[6],-0.332%
C=C1C(=O)OC2C1CCC1(C)C(O)CCC(=C)C21 (configuration not stated),Potency,[1],18.3 µM (active)
same,Potency,[2],16.3 µM (active)
same,activity,[3],-62.8%
same,"activity change, negative = inhibition",[4],-2.15%
same,activity,[5],1.08%
same,activity,[6],-1.43%
C=C1[C@H]2CC[C@H](C(=O)O)[C@@]23CC[C@H](C3)C1(C)C,Potency,[1],inactive
same,Potency,[2],inactive
same,outcome,[13],inactive
same,outcome,[14],inactive
CC(C)CCNC(=O)[C@H](CC(C)C)NC(=O)[C@H]1O[C@@H]1C(=O)O,Potency,[1],inactive
same,Potency,[2],inactive
same,outcome,[11],inactive
C=C1C(=O)O[C@@H]2/C=C(\CO)CC/C=C(/C=O)C[C@H](O)[C@@H]12,Potency,[1],7.28 µM (active)
same,Potency,[2],4.09 µM (active)
same,activity,[3],-86.9%
same,"activity change, negative = inhibition",[4],-3.06%
same,activity,[5],4.28%
same,activity,[6],0.589%
Clc1ccc(Cn2c(Cc3ccccc3)nc3ccccc32)cc1,Potency,[1],11.5 µM (active)
same,Potency,[2],18.3 µM (active)
same,activity,[3],-6.59%
same,"activity change, negative = inhibition",[4],-6.78%
same,activity,[5],-51%
same,activity,[6],-7.3%
